These compounds were tested against Alpha-bungarotoxin (Bungarus multicinctus) (UniProt P60615) (assay: alpha-bungarotoxin binders on microarray, profiling panel, artefact control for SMM control protein annotation, biochemical, small-molecule microarray, Alexa647 label, 635/667 nm fluorescence (AID 1117)). Details: alpha-BTX-A647 binding fluorescence, higher = more signal.
Chain of Alpha-bungarotoxin (Bungarus multicinctus) (P60615 whole entry, looked up): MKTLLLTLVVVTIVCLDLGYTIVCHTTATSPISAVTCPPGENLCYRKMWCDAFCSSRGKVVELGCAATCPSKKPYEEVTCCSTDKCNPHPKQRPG

Compound | composite z-score
CCCNC(=O)[C@@H]1c2ccccc2C(=O)N(Cc2ccc(OC(F)(F)F)cc2)[C@H]1c1ccc(CO)cc1 | 0.102
O=C1OCCC=C[C@H]2OC34C=CCN(Cn5nnc6ccccc65)C(=O)[C@H]3N(CCCO)C(=O)[C@@H]4C12 (stereo partly specified) | 0.204
CCOC(=O)C[C@H]1[C@H](OC(=O)c2ccc(-c3ccccc3)cc2)[C@@H](NC(=O)CC(C)C)c2cc(OCCCO)ccc2N1C(=O)c1ccc2ccccc2n1 | 0.0623
COCCOC(=O)N1C(=O)[C@@]2(c3cc(C#CC4=CCCCC4)ccc31)[C@H](c1ccccc1OCCO)N1[C@H](c3ccccc3)[C@H](c3ccccc3)OC(=O)[C@H]1[C@@H]2C(=O)NC[C@H](O)c1ccccc1 | 1.64
COCCCNC(=O)[C@@]1(Sc2ccc(C)cc2)CC(=O)N(C2Cc3ccccc3C2)[C@@H]1c1ccc(CO)cc1 | -0.715
COc1cc2c(cc1O)C(c1ccc(CN3CCCC3)cc1)N(Cc1cc3c(cc1Br)OCO3)CC2 (stereo unspecified) | 0.132
CC(C)(C)OC(=O)CC[C@@]1(C(=O)NCC(O)CO)N=C(c2ccc(OCCCO)cc2)O[C@@H]1c1ccccc1CN=[N+]=[N-] (stereo partly specified) | 0.833
Cc1ccc(S[C@]2(C(=O)NCCN3CCOCC3)CC(=O)N(Cc3ccccc3Cl)[C@@H]2c2ccc(CO)cc2I)cc1 | -0.903
CC1CC/C=C\[C@H]2OC34C=CCN(C(C)(C)C)C(=O)[C@H]3N(CCCCCO)C(=O)[C@@H]4C2C(=O)O1 (stereo partly specified) | -1.25
COc1ccc(CCNC(=O)[C@@]2(c3ccc([N+](=O)[O-])cc3)CC(=O)N(C3CCCCC3)[C@@H]2c2ccc(CO)cc2)cc1 | 0.823
COCCOC(=O)N1C(=O)[C@@]2(c3cc(C#CCNC(N)=O)ccc31)[C@H](C(N)=O)[C@H]1C(=O)O[C@H](c3ccccc3)[C@H](c3ccccc3)N1[C@@H]2c1ccccc1OCCO | 1.06
COC(=O)[C@@H]1N=C(c2ccc(OCCCO)cc2)O[C@@H]1C | -0.294
O=C(c1ccccc1)N1C(=O)[C@]2(Cc3ccccc31)N=C(c1ccc(OCCCO)cc1)O[C@@H]2c1ccccc1 | 1.46
O=C(NCCN1CCOCC1)[C@@H]1c2ccccc2C(=O)N(C2Cc3ccccc3C2)[C@H]1c1ccc(CO)cc1 | 0.776
CCCCC(CC)C(O)C1C=CC2C(=O)N(C)C(=O)C2N1Nc1ccccc1 (stereo unspecified) | 1.34
CC[C@@H]1C=C(C(=O)O)[C@H](c2ccc(C#N)cc2)N1S(=O)(=O)c1ccc(C)cc1 | 0.62

Compound | composite z-score
[N-]=[N+]=Nc1ccccc1C[C@@]1(C(N)=O)N=C(c2ccc(OCCCO)cc2)O[C@@H]1c1ccccc1N=[N+]=[N-] | 1.09
C=CC[C@@H](OC(=O)Nc1ccc(SC)cc1)c1ccc(O)c(F)c1 | 0.26
CS(=O)(=O)CCOC(=O)C1=CC(c2ccc(CO)cc2)=CC(C2CC2)N(Cc2sc3ccccc3c2Cl)C=C1C(=O)OCCS(C)(=O)=O (stereo unspecified) | 1.89
CCOC(=O)C[C@H]1[C@H](OC(=O)c2ccccc2-c2ccccc2)[C@@H](NC(=O)c2ccc3ccccc3n2)c2cc(OCCCO)ccc2N1C(=O)Cc1ccc(OC)cc1 | 0.365
CCOC(=O)C1=C[C@@H](C(C)(C)C)N(S(=O)(=O)c2ccc(C)cc2)[C@H]1c1cccc2ccccc12 | 0.657
Cc1ccc(S[C@]2(C(=O)O)CC(=O)N(C3CCCCC3)[C@@H]2c2ccc(CO)cc2I)cc1 | 0.763
COc1ccc([Si](C)(C)[C@@H]2[C@@H](CCO)O[C@]3(C(=O)N(Cc4ccccc4)c4ccc(N5C(=O)c6cccc7cccc5c67)cc43)[C@H]2C)cc1 | 0.0366
O=C(Cc1ccccc1)[C@H]1C2C=CCCC(c3ccccc3)=C2CN1Cc1ccccc1 (stereo partly specified) | -0.0051
COc1ccccc1CN1C(=O)c2ccccc2[C@](Cc2ccccc2I)(C(=O)O)[C@@H]1c1ccc(CO)cc1 | 1.21
Cc1cc(C)c(C(O)C2C=CC3C(=O)N(c4ccccc4)C(=O)C3N2Nc2ccccc2F)c(C)c1 (stereo unspecified) | 0.505
CN(C)c1ccc(C(O)C2C=CC3C(=O)NC(=O)C3N2Nc2ccccn2)cc1 (stereo unspecified) | 0.162
C[N+](C)(C)CCCC[C@@H]1NC(=O)[C@@H]2C[C@H](C(=O)NCCCCCCN)[C@H](c3cccc(OCCO)c3)N2C1=O | 1.9
CCN(CC)c1ccc(N2CC=CC34O[C@@H]5/C=C\CCCOC(=O)C5[C@H]3C(=O)N(C(C)CO)[C@@H]4C2=O)cc1 (stereo partly specified) | 1.04
CCCCC=C[C@@H](NC(=O)OCc1ccccc1Cl)c1ccccc1 | 0.922
CCCN1C(=O)[C@]2(Cc3ccccc31)N=C(c1ccc(OCCCO)cc1)O[C@@H]2c1ccccc1 | 1.28

— PubChem BioAssay
